Reference: the supplement of paper PMC10849652
About 7,900 targets were measured; listed, in parts, are those with a hit and a random draw of the rest. About 0.6% of all pairs of compound and target were hits.

Legend:
Assay in all cases: log2 fold change, soluble protein after heating vs DMSO (PISA); higher = thermal stabilisation; K562 cells, 10 uM, 30 min; active = over 0.2 and 3.5 SD of the protein, either way, in both replicates (recomputed)
[1] = compound: COC1=CC=C(C=C1)CN2C=CC3=C2C=C(C=C3)C(=O)NO
Outline: (§1)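 K562 cells at 2×10^6 cells/mL were exposed to 10 μM compound for 30 min, then aliquots were heated for 3 min across 48°C-58°C, pooled, and extracted in PBS containing 0.5% NP-40 at 4°C. The supernatant after 21,000xg for 90 min was taken as soluble protein and measured by TMTpro 16plex LC-MS/MS with channel sums equalised. Thermal stability is reported relative to control samples, with values from duplicates. Fold changes are given on a log2 scale.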

filanesib = compound: CON(C)C(=O)N1N=C(c2cc(F)ccc2F)S[C@@]1(CCCN)c1ccccc1 [filanesib]
Outline: as §1

zotarolimus = compound: CO[C@H]1C[C@@H]2CC[C@@H](C)[C@@](O)(O2)C(=O)C(=O)N2CCCC[C@H]2C(=O)O[C@H]([C@H](C)C[C@@H]2CC[C@H](n3cnnn3)[C@H](OC)C2)CC(=O)[C@H](C)/C=C(\C)[C@@H](O)[C@@H](OC)C(=O)[C@H](C)C[C@H](C)/C=C/C=C/C=C/1C [zotarolimus]
Outline: as §1

idasanutlin = compound: COc1cc(C(=O)O)ccc1NC(=O)[C@@H]1N[C@@H](CC(C)(C)C)[C@](C#N)(c2ccc(Cl)cc2F)[C@H]1c1cccc(Cl)c1F [idasanutlin]
Outline: as §1

alisertib = compound: COc1cc(Nc2ncc3c(n2)-c2ccc(Cl)cc2C(c2c(F)cccc2OC)=NC3)ccc1C(=O)O [alisertib]
Outline: as §1

[2] = compound: COc1cc2nc(-c3cc(F)ccc3O)nc(N[C@@H]3CNC[C@H]3C(C)(C)O)c2cc1OC
Outline: as §1

gefitinib = compound: COc1cc2ncnc(Nc3ccc(F)c(Cl)c3)c2cc1OCCCN1CCOCC1 [gefitinib]
Outline: as §1

[3] = compound: COc1cccc2cc(-c3nc([C@H]4CC[C@H](C(=O)O)CC4)n4ncnc(N)c34)[nH]c12
Outline: as §1

lapatinib = compound: CS(=O)(=O)CCNCc1ccc(-c2ccc3ncnc(Nc4ccc(OCc5cccc(F)c5)c(Cl)c4)c3c2)o1 [lapatinib]
Outline: as §1

pictilisib = compound: CS(=O)(=O)N1CCN(Cc2cc3nc(-c4cccc5[nH]ncc45)nc(N4CCOCC4)c3s2)CC1 [pictilisib]
Outline: as §1

[4] = compound: CS(=O)(=O)c1ccc(-c2cnc(N)c(C(=O)Nc3ccccc3)n2)cc1
Outline: as §1

crizotinib = compound: C[C@@H](Oc1cc(-c2cnn(C3CCNCC3)c2)cnc1N)c1c(Cl)ccc(F)c1Cl [crizotinib]
Outline: as §1

[5] = compound: C[C@@H]1COCCN1C2=NC(=NC(=C2)C3(CC3)S(=O)(=O)C)C4=C5C=CNC5=CC=C4
Outline: as §1

[6] = compound: C[C@H](C1=CC=C(C=C1)C(=O)NC2=C3C=CNC3=NC=C2)N
Outline: as §1

duvelisib = compound: C[C@H](Nc1ncnc2nc[nH]c12)c1cc2cccc(Cl)c2c(=O)n1-c1ccccc1 [duvelisib]
Outline: as §1

gandotinib = compound: Cc1cc(Nc2cc(CN3CCOCC3)c3nc(C)c(Cc4ccc(Cl)cc4F)n3n2)n[nH]1 [gandotinib]
Outline: as §1

tozasertib = compound: Cc1cc(Nc2cc(N3CCN(C)CC3)nc(Sc3ccc(NC(=O)C4CC4)cc3)n2)n[nH]1 [tozasertib]
Outline: as §1

[7] = compound: Cc1cc(SCc2sc(-c3ccc(C(F)(F)F)cc3)nc2C)ccc1OCC(=O)O
Outline: as §1

doramapimod = compound: Cc1ccc(-n2nc(C(C)(C)C)cc2NC(=O)Nc2ccc(OCCN3CCOCC3)c3ccccc23)cc1 [doramapimod]
Outline: as §1

ispinesib = compound: Cc1ccc(C(=O)N(CCCN)[C@@H](c2nc3cc(Cl)ccc3c(=O)n2Cc2ccccc2)C(C)C)cc1 [ispinesib]
Outline: as §1

Measured: log2 fold change

PAK4 (UniProt O96013)
inactive: [1] -0.106 | filanesib 0.068 | zotarolimus 0.03 | idasanutlin -0.021 | alisertib 0.153 | [2] 0.195 | gefitinib 0 | [3] 0.075 | lapatinib -0.047 | pictilisib 0.072 | [4] -0.028 | crizotinib -0.033 | [5] 0.058 | [6] -0.017 | duvelisib 0.037 | gandotinib -0.028 | tozasertib -0.013 | [7] 0.021 | doramapimod -0.042 | ispinesib -0.111

PRKCD (UniProt Q05655)
UniProt Q05655, sequence (Q05655 whole entry, looked up): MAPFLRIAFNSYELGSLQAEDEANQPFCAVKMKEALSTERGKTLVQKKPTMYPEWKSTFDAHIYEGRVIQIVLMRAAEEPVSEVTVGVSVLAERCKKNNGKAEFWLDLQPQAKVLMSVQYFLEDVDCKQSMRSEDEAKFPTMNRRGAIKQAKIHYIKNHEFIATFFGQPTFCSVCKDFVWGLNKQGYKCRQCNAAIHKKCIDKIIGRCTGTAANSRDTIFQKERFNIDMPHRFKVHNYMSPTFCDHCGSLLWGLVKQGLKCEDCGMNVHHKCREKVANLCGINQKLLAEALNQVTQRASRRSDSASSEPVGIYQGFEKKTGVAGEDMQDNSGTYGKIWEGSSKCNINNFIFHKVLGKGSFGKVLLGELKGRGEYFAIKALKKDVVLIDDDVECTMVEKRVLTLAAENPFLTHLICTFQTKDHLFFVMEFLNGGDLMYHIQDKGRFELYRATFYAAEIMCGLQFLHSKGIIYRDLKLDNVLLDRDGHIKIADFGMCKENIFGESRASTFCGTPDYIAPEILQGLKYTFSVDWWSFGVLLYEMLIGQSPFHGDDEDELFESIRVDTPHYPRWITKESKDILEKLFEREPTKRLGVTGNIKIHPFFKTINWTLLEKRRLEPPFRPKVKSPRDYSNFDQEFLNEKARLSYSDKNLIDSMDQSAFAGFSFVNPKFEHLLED
inactive: [1] -0.019 | filanesib -0.004 | zotarolimus 0.032 | idasanutlin -0.017 | alisertib 0.037 | [2] -0.003 | gefitinib -0.002 | [3] 0.074 | lapatinib 0.02 | pictilisib 0.026 | [4] 0.05 | crizotinib -0.008 | [5] 0.053 | [6] -0.215 | duvelisib 0.009 | gandotinib -0.056 | tozasertib -0.006 | [7] 0.007 | doramapimod 0.005 | ispinesib -0.007

PRKAB2 (UniProt O43741)
UniProt O43741, sequence (O43741 whole entry, looked up): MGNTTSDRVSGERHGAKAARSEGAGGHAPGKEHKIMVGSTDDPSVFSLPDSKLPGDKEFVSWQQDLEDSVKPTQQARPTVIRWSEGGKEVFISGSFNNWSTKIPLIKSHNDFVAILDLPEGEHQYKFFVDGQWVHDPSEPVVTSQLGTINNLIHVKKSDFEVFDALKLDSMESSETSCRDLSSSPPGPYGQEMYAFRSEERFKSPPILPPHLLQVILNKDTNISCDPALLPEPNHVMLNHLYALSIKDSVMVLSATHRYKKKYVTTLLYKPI
inactive: [1] 0.038 | filanesib -0.167 | zotarolimus 0.109 | idasanutlin 0.14 | alisertib 0.053 | [2] -0.074 | gefitinib 0.004 | [3] 0.057 | lapatinib 0.131 | pictilisib 0.111 | [4] -0.08 | crizotinib -0.245 | [5] 0.021 | [6] -0.231 | duvelisib -0.154 | tozasertib 0.044 | [7] 0.051 | doramapimod -0.041 | ispinesib 0.143
active: gandotinib -0.484

PRKAR1B (UniProt P31321)
inactive: [1] 0.1 | filanesib 0.034 | zotarolimus 0.011 | idasanutlin -0.099 | alisertib 0.02 | [2] 0.027 | gefitinib 0.051 | [3] -0.162 | lapatinib 0.004 | pictilisib 0.199 | [4] 0.137 | crizotinib 0.132 | [5] 0.071 | [6] 0.123 | duvelisib 0.199 | gandotinib 0.095 | tozasertib 0.136 | [7] -0.011 | doramapimod -0.03 | ispinesib -0.072

PARL (UniProt Q9H300)
UniProt Q9H300, sequence (Q9H300 whole entry, looked up): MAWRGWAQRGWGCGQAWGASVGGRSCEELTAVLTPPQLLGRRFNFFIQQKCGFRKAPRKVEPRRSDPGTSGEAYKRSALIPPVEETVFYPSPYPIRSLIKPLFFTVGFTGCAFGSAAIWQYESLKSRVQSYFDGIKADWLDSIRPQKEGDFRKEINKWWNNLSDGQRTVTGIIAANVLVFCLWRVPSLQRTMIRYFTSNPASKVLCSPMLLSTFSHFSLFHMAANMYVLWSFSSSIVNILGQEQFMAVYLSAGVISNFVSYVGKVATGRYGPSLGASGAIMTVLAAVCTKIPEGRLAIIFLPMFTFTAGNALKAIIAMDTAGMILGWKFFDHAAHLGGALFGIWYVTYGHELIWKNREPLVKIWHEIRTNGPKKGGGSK
inactive: [1] -0.061 | filanesib -0.091 | zotarolimus -0.034 | idasanutlin -0.068 | alisertib -0.016 | [2] -0.2 | gefitinib 0.038 | [3] 0.08 | lapatinib 0.04 | pictilisib 0.011 | [4] -0.004 | crizotinib -0.036 | [5] 0.186 | [6] -0.011 | duvelisib 0.03 | gandotinib 0.025 | tozasertib -0.017 | [7] -0.035 | doramapimod -0.009 | ispinesib -0.193

PEA15 isoform 2 (UniProt Q15121)
inactive: [1] 0.011 | filanesib -0.079 | zotarolimus 0.05 | idasanutlin -0.02 | alisertib -0.047 | [2] -0.009 | gefitinib 0 | [3] -0.015 | lapatinib -0.003 | pictilisib 0.03 | [4] 0.012 | crizotinib 0.136 | [5] 0.141 | [6] -0.048 | duvelisib 0.074 | gandotinib -0.073 | tozasertib 0.103 | [7] 0.048 | doramapimod 0.003 | ispinesib 0.034

PTGFRN (UniProt Q9P2B2)
UniProt Q9P2B2, sequence (Q9P2B2 whole entry, looked up): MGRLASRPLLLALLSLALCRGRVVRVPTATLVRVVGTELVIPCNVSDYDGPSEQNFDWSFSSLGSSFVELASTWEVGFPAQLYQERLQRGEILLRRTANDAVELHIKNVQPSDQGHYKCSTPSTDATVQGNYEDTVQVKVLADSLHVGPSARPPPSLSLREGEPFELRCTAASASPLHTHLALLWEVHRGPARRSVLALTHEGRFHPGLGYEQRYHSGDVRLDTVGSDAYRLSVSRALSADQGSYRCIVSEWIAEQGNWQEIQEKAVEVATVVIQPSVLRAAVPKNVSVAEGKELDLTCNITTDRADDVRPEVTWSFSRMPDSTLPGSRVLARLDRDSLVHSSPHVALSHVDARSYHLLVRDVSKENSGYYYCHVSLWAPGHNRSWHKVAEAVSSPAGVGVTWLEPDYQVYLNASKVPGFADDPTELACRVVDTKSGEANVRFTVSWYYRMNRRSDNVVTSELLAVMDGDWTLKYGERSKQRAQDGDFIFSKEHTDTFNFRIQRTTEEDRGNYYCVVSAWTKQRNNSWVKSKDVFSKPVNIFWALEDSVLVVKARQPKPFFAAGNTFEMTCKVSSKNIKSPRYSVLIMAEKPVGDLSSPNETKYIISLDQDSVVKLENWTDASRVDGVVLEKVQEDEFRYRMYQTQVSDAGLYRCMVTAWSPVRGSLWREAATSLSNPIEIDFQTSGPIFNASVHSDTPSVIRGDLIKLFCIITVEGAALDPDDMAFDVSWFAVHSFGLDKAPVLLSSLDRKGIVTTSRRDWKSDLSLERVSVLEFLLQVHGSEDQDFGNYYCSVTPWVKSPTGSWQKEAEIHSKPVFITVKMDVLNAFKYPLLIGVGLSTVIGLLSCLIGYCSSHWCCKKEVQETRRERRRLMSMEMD
inactive: [1] 0.006 | filanesib 0.129 | zotarolimus -0.021 | idasanutlin 0.073 | alisertib 0.01 | [2] 0.139 | gefitinib 0.025 | [3] 0.124 | lapatinib 0.036 | pictilisib 0.122 | [4] 0.068 | crizotinib 0.057 | [5] 0.063 | [6] -0.003 | duvelisib 0.122 | gandotinib -0.023 | tozasertib -0.101 | [7] -0.065 | doramapimod 0.001 | ispinesib 0.165

PRKCB isoform 2 (UniProt P05771)
UniProt P05771, sequence (P05771 whole entry, looked up): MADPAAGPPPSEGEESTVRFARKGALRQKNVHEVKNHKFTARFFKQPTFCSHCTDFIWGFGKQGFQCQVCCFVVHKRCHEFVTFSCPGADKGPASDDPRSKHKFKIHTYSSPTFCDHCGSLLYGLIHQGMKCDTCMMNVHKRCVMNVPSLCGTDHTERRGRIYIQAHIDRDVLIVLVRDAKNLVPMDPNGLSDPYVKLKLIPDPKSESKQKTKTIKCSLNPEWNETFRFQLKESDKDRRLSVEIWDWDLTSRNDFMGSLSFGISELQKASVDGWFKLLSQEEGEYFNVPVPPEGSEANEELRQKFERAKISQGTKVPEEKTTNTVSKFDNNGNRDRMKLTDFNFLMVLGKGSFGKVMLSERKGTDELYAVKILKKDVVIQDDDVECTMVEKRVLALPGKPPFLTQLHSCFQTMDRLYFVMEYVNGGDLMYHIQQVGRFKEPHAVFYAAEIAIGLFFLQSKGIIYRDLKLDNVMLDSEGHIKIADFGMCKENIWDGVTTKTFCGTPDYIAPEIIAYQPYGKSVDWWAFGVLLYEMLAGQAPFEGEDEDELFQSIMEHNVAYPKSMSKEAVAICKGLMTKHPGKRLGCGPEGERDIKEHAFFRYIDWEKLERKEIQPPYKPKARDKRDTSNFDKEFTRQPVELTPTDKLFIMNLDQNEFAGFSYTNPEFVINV
inactive: [1] -0.011 | filanesib -0.022 | zotarolimus 0.046 | idasanutlin -0.028 | alisertib -0.051 | [2] 0.035 | gefitinib 0.001 | [3] -0.036 | lapatinib -0.008 | pictilisib 0.035 | [4] 0.019 | crizotinib -0.039 | [5] 0.039 | [6] -0.063 | duvelisib 0.035 | gandotinib -0.079 | tozasertib 0.018 | [7] 0.032 | doramapimod -0.01 | ispinesib -0.017

PBX2 (UniProt P40425)
UniProt P40425, sequence (P40425 whole entry, looked up): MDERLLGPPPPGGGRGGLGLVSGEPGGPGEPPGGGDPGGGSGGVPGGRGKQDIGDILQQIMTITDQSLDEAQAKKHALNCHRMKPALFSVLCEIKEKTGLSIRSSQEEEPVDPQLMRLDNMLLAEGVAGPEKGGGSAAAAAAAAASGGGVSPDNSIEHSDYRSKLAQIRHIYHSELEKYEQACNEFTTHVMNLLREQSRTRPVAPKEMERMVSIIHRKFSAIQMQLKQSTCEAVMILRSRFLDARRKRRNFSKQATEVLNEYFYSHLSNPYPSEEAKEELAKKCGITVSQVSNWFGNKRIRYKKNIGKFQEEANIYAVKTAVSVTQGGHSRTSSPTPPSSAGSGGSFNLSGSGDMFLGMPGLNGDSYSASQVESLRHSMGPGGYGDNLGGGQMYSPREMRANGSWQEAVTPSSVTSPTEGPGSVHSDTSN
inactive: [1] 0.132 | filanesib -0.055 | zotarolimus 0.115 | idasanutlin 0.102 | alisertib -0.027 | [2] -0.114 | gefitinib -0.02 | [3] 0 | lapatinib 0.014 | pictilisib 0.01 | [4] -0.001 | crizotinib -0.14 | [5] 0.026 | [6] -0.051 | duvelisib 0.018 | tozasertib 0.062 | [7] 0.095 | doramapimod 0.119 | ispinesib -0.102
active: gandotinib -0.632

PLEKHM2 (UniProt Q8IWE5)
inactive: [1] 0.007 | filanesib -0.09 | zotarolimus 0.053 | idasanutlin -0.083 | alisertib 0.044 | [2] -0.041 | gefitinib 0.075 | [3] -0.041 | lapatinib 0.084 | pictilisib 0.011 | [4] 0.023 | crizotinib -0.162 | [5] 0.02 | [6] -0.047 | duvelisib 0.044 | gandotinib -0.06 | tozasertib 0.144 | [7] 0.04 | doramapimod 0.064 | ispinesib -0.02

PUM1 isoform 3 (UniProt Q14671)
UniProt Q14671, sequence (Q14671 whole entry, looked up): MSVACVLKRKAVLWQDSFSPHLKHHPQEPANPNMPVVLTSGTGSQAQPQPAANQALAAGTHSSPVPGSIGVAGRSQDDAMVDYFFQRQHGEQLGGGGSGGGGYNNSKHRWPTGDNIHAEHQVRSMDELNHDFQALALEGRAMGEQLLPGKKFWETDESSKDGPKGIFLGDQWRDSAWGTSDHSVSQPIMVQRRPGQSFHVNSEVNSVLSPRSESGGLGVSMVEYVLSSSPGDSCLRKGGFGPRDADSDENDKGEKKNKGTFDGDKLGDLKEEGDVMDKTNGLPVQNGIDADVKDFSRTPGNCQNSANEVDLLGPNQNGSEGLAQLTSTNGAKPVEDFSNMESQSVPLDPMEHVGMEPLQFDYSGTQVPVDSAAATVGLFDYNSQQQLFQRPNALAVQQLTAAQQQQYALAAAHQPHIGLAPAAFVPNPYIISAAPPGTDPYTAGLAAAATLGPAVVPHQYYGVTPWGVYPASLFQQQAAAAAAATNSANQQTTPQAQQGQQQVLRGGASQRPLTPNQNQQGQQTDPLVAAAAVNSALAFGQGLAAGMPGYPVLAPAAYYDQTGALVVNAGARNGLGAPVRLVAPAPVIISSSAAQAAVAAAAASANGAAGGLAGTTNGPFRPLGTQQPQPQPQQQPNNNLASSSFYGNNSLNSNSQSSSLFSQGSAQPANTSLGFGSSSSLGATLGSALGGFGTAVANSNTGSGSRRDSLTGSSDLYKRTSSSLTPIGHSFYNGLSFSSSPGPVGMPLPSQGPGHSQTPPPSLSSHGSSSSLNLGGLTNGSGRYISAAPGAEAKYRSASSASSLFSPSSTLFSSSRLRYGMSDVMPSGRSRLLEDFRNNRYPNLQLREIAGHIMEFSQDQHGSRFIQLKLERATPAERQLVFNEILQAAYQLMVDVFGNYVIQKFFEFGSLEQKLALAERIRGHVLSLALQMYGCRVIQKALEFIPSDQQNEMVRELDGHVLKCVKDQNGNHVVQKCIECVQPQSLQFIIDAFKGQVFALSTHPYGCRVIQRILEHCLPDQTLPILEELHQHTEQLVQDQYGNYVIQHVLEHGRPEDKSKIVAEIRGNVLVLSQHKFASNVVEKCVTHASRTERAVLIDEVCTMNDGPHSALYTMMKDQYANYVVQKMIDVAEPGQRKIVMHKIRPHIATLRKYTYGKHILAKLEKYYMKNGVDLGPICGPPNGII
inactive: [1] -0.003 | filanesib 0.007 | zotarolimus -0.023 | idasanutlin 0.006 | alisertib -0.039 | [2] -0.025 | gefitinib 0.025 | [3] -0.002 | lapatinib 0.004 | pictilisib -0.012 | [4] 0.007 | crizotinib -0.02 | [5] -0.007 | [6] 0.071 | duvelisib 0.008 | gandotinib -0.055 | tozasertib 0.007 | [7] 0.007 | doramapimod -0.03 | ispinesib 0.01

PRKAR2A (UniProt P13861)
UniProt P13861, sequence (P13861 whole entry, looked up): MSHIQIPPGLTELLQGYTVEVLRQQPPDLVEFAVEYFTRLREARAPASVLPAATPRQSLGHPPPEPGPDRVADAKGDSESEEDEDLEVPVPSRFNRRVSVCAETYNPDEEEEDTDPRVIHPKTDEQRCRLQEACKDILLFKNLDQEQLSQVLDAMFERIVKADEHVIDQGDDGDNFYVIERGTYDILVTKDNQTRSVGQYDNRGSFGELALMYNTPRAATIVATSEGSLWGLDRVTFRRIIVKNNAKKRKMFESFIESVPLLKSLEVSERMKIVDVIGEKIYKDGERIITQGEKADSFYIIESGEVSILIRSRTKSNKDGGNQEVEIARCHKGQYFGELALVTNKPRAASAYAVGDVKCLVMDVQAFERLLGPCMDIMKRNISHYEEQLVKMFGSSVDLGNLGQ
active: [2] -0.493
inactive: [1] -0.033 | filanesib -0.021 | zotarolimus 0.013 | idasanutlin -0.009 | alisertib -0.058 | gefitinib 0.048 | [3] 0.006 | lapatinib 0.034 | pictilisib 0.057 | [4] 0.046 | crizotinib -0.038 | [5] 0.089 | [6] -0.159 | duvelisib 0.069 | gandotinib -0.02 | tozasertib 0.04 | [7] 0.023 | doramapimod 0.03 | ispinesib -0.056
